# From the supplement of paper PMC8728848
# This excerpt belongs to a sample that is enriched for the strongest signals.
# Columns and labels:
# Test in all cases: glycan array binding signal (z-score within array); higher = stronger binding
# Conditions in all cases: glycan notation: IUPAC condensed, linker removed
# [1] = molecular target: GlcNAc(b1-3)Gal(b1-4)GlcNAc(b1-3)Gal(b1-4)GlcNAc(b1-3)Gal(b1-4)GlcNAc(b1-2)[GlcNAc(b1-3)Gal(b1-4)GlcNAc(b1-3)Gal(b1-4)GlcNAc(b1-3)Gal(b1-4)GlcNAc(b1-6)]Man(a1-6)[GlcNAc(b1-3)Gal(b1-4)GlcNAc(b1-3)Gal(b1-4)GlcNAc(b1-3)Gal(b1-4)GlcNAc(b1-2)Man(a1-3)]Man(b1-4)GlcNAc(b1-4)[Fuc(a1-6)]GlcNAc
# How it was run: (§1)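 From the Consortium for Functional Glycomics database, 3228 arrays were curated, keeping only those whose protein sequence was available. Binding is given as a within-array Z-score averaged across arrays sharing a protein sequence and across linkers. Negative Z-scores can be read as non-binding.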
# [2] = molecular target: GlcNAc(b1-4)[GlcNAc(b1-6)]GalNAc
# How it was run: as §1
# Kdn(a2-3)Gal(b1-3)GlcNAc = molecular target: Kdn(a2-3)Gal(b1-3)GlcNAc
# How it was run: as §1
# [3] = molecular target: Man(a1-2)Man(a1-3)[Man(a1-2)Man(a1-6)]Man(a1-6)[Man(a1-2)Man(a1-2)Man(a1-3)]Man
# How it was run: as §1
# [4] = molecular target: Man(a1-2)Man(a1-6)[Man(a1-3)]Man(a1-6)[Man(a1-2)Man(a1-2)Man(a1-3)]Man
# How it was run: as §1
# [5] = molecular target: Neu5Ac(a2-3)Gal(b1-4)GlcNAc(b1-3)Gal(b1-3)GlcNAc
# How it was run: as §1
# [6] = molecular target: Neu5Ac(a2-3)Gal(b1-4)GlcNAc(b1-3)Gal(b1-4)GlcNAc
# How it was run: as §1
# [7] = molecular target: Neu5Ac(a2-3)Gal(b1-4)GlcNAc(b1-3)Gal(b1-4)GlcNAc(b1-3)GalNAc
# How it was run: as §1
# Neu5Ac(a2-3)GalNAc = molecular target: Neu5Ac(a2-3)GalNAc
# How it was run: as §1
# [8] = molecular target: Neu5Ac(a2-3)[GalNAc(b1-4)]Gal(b1-4)GlcNAc(b1-3)GalNAc
# How it was run: as §1
# [9] = molecular target: Neu5Ac(a2-3)[Neu5Ac(a2-6)]GalNAc
# How it was run: as §1
# Neu5Ac(a2-6)Gal(b1-4)Glc = molecular target: Neu5Ac(a2-6)Gal(b1-4)Glc
# How it was run: as §1
# [10] = molecular target: Neu5Ac(a2-6)Gal(b1-4)GlcNAc(b1-2)Man(a1-6)Man(b1-4)GlcNAc(b1-4)GlcNAc
# How it was run: as §1
# [11] = molecular target: Neu5Ac(a2-6)Gal(b1-4)GlcNAc(b1-2)Man(a1-6)[Gal(b1-4)GlcNAc(b1-2)Man(a1-3)]Man(b1-4)GlcNAc(b1-4)GlcNAc
# How it was run: as §1
# [12] = molecular target: Neu5Ac(a2-6)Gal(b1-4)GlcNAc(b1-3)Gal(b1-4)GlcNAc(b1-2)Man(a1-3)[Neu5Ac(a2-6)Gal(b1-4)GlcNAc(b1-3)Gal(b1-4)GlcNAc(b1-2)Man(a1-6)]GalNAc
# How it was run: as §1
# [13] = molecular target: Neu5Ac(a2-6)Gal(b1-4)GlcNAc(b1-3)Gal(b1-4)GlcNAc(b1-3)Gal(b1-4)GlcNAc
# How it was run: as §1
# [14] = molecular target: Neu5Ac(a2-6)Gal(b1-4)GlcNAc(b1-3)Gal(b1-4)GlcNAc(b1-3)Gal(b1-4)GlcNAc(b1-2)Man(a1-3)[Neu5Ac(a2-6)Gal(b1-4)GlcNAc(b1-3)Gal(b1-4)GlcNAc(b1-3)Gal(b1-4)GlcNAc(b1-2)Man(a1-6)]GalNAc
# How it was run: as §1
# [15] = molecular target: Neu5Ac(a2-6)Gal(b1-4)GlcNAc(b1-3)Gal(b1-4)GlcNAc(b1-6)[Gal(b1-3)]GalNAc
# How it was run: as §1
# [16] = molecular target: Neu5Ac(a2-8)Neu5Ac(a2-3)Gal(b1-3)GalNAc(b1-4)[Neu5Ac(a2-3)]Gal(b1-4)Glc
# How it was run: as §1
# [17] = molecular target: Neu5Ac(a2-8)Neu5Ac(a2-8)Neu5Ac
# How it was run: as §1
# [18] = molecular target: Neu5Ac(a2-8)Neu5Gc(a2-3)Gal(b1-4)GlcNAc
# How it was run: as §1
# [19] = molecular target: Neu5Gc(a2-8)Neu5Gc(a2-3)Gal(b1-4)GlcNAc
# How it was run: as §1
# [20] = molecular target: Neu5Gc(a2-8)Neu5Gc(a2-3)Gal(b1-4)GlcNAc(b1-3)Gal(b1-4)GlcNAc
# How it was run: as §1
binder,measurement,setting,value
PX14375A-pdi-503-28-503 (Parabacteroides distasonis) (protein) PLGSPEAGDISEERQAFLRLTAVYSVMKDFRYTWSMQCFGDVLSNDATYSGSSNDAQTFTLLENYQYQADHTEILNKYRYSYQCINKANLFIRDMEMADDALFSKYDKEQMIGEAKFIRAYTYFELVKTFGGVPCYTGVLDLDHERLGRASVEEIYSVIEQDLNDAVSVLPKKSEVANYESSYAGRITKGAAIAMQTRIYLYEKKYDEVKKAFEKFQNECGGEYSLVAPEDYTWQFSLDGEHCSSSILEVNMYNSSTQSSYNVNNGNRHVLMSMPRNMTIGFGCAQPTQALADAYDAEGDVIRKKTTLLSTEEAIEIETAAKGDVAPVTDDRTGWYNRKLYLAPGQREENRGNNQPTNLRLIRLAEVYLNYAEACYFSGDIANAQKYLNEVRSHVNLAPKNHTGSQLFEDIMNERHLEFGMEGFRFFDVVRVGWGEKVFNGTKKAEFGAKTPFSAGAEVLPIPQTEIDISDGLITN,glycan array binding signal (z-score),[1],0.489
same,glycan array binding signal (z-score),[2],2.82
same,glycan array binding signal (z-score),Kdn(a2-3)Gal(b1-3)GlcNAc,-0.519
same,glycan array binding signal (z-score),[3],1.42
same,glycan array binding signal (z-score),[4],-0.437
same,glycan array binding signal (z-score),[5],-0.225
same,glycan array binding signal (z-score),[6],0.104
same,glycan array binding signal (z-score),[7],-0.442
same,glycan array binding signal (z-score),Neu5Ac(a2-3)GalNAc,-0.004
same,glycan array binding signal (z-score),[8],-1.13
same,glycan array binding signal (z-score),[9],0.006
same,glycan array binding signal (z-score),Neu5Ac(a2-6)Gal(b1-4)Glc,-0.412
same,glycan array binding signal (z-score),[10],-0.882
same,glycan array binding signal (z-score),[11],-0.819
same,glycan array binding signal (z-score),[12],0.642
same,glycan array binding signal (z-score),[13],0.319
same,glycan array binding signal (z-score),[14],1.64
same,glycan array binding signal (z-score),[15],-0.493
same,glycan array binding signal (z-score),[16],-0.127
same,glycan array binding signal (z-score),[17],-0.278
same,glycan array binding signal (z-score),[18],13.2
same,glycan array binding signal (z-score),[19],-0.736
same,glycan array binding signal (z-score),[20],-0.755
